Compounds without any hit were thinned out: in the full panel of roughly 79,000, 15% have a hit. Unmarked numbers belong to inactive results. Calls of active or inactive are those of the source. Rule as the data show it: active = growth inhibition above about 70%; inactive = the rest.

The nature of the assay: NCI Yeast Anticancer Drug Screen. Data for the rad50 strain (AID 155).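 Also: 0% = growth of vehicle-only cultures of the same strain.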 Conditions: S. cerevisiae rad50 strain growth inhibition; at 50.0 µM; stronger effect = higher value. An outline of the steps:
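Inhibition values express reduced yeast growth in compound-treated cultures relative to vehicle-treated controls.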
For `c1ccc(-c2c3ccccc3cc3c2ccc2ccccc23)cc1`, the growth inhibition was -13.4%. Take `CCCCCCC(C)(C)NC(N)=O`: the growth inhibition is -9.4%. Under `Cc1ncc(N)nc1C` stands -5.25%; under `CC(=O)OCc1ccc(C)cc1`, -9.05%.

As for `O=C(O)CCc1ccccc1CC(=O)O`, the growth inhibition was 12.8%.

As for `CC(=O)O[C@H]1C[C@]2(C)C(CCC3O[C@@]32C)[C@@]2(CC(c3ccoc3)OC2O)[C@@H]1C` (stereo not given in full), the growth inhibition was -10.8%. Take `CC1=C(CC2C(=O)N(c3ccccc3)S(=O)(=O)NC2C)C(=O)N(c2ccccc2)S(=O)(=O)N1C` (stereo not given): the growth inhibition was 20.1%. With `O/N=C1/C(=C/c2ccc(F)cc2)CCCC1C(NO)c1ccc(F)cc1` (stereo not given), the growth inhibition is -3.9%. Under `COC(=O)N/N=C/c1oc(-c2ccccc2)c(-c2ccccc2)c1[N+](=O)[O-]` stands -2.15%; under `COc1ccc(C2C3=C(CC(C)(C)CC3=O)Oc3cc4c(cc32)OCO4)cc1` (stereo not given), -2.7%.

As to `CN(C)NC(=O)Nc1cccc2ccccc12`, the growth inhibition was -25.2%. Under `CC(C)(C)OC(=O)C1CCC/C1=N/Nc1ccc([N+](=O)[O-])cc1[N+](=O)[O-]` (stereo not given) stands -38.3%; under `CC(C)CCCC(C)CCCl` (stereo not given), 3.85%. With `NC(=O)N/N=C(\Cc1nc2ccc(Cl)cc2[nH]c1=O)C(=O)Nc1ccc(Cl)cc1Cl`, the growth inhibition is 11.9%. As to `Cc1[nH]n(C(=N)N)c(=O)c1CCO`, the growth inhibition is -7.15%. On to `CC(=O)OCC1OC(n2cnc([N+](=O)[O-])c2Br)C(OC(C)=O)C1OC(C)=O` (stereo not given), for which the growth inhibition was 15.1%. Consider `CCCCCCCC(CC#N)(CCCCC)CCCCCC` (stereo not given), for which the growth inhibition was 16.6%.

Consider `CCN(CC)CCNc1cc(C)nc(/N=C(\N)Nc2ccc(Cl)cc2)n1`, for which the growth inhibition is 23.9%. Regarding `O=C(O)c1cc2c([nH]1)-c1cccnc1C(=O)C2=O`, the growth inhibition is -9.6%. As to `CC1c2ccccc2-c2ccccc2N1C(=O)c1cccc(C(=O)N2c3ccccc3-c3ccccc3C2C)n1` (stereo not given), the growth inhibition is 26.3%. For `O=C(O)C12CCCCC1CCCC2` (stereo not given), the growth inhibition was 11.4%. In the case of `N#CC1(Cc2ccccc2[N+](=O)[O-])c2ccccc2C2C(N1C(=O)c1ccccc1)C2(Cl)Cl` (stereo not given), the growth inhibition was -2.5%.

`CCn1nnc2c(C(N)=O)ncn2c1=O`: the growth inhibition was 0.6%. For `O=C(/C=C/c1ccccc1)NCC(O)CO` (stereo not given), the growth inhibition is 7.1%. As for `CN(C)CCCOc1nc2c(c(=O)n(C)c(=O)n2C)n1C` (tested in a mixture with another compound), the growth inhibition is 0.9%. For `COc1cc2cccc(N=Cc3cccc(OC)c3OC(C)C)c2cc1OC`, the growth inhibition was -20.9%. Turning to `O=C(Cc1ccccc1)NC(=O)Nc1ccccc1`, the growth inhibition was -7.5%. Consider `COC(=O)c1cc(=O)c2ccc(Cl)cc2[nH]1`, for which the growth inhibition is -8.05%.

In the case of `COc1ccc(SC(N(C)C)=[N+](C)C)cc1`, the growth inhibition was -17.1%. `CCN(CC)CCNc1cc(OC)c(N)c2cccnc12`: the growth inhibition was 14.2%.

`Cc1cc(C)nc(NS(=O)(=O)c2ccc(NC(=O)c3cccc4c(Nc5ccc(S(=O)(=O)N=C(N)N)cc5)c5ccc(Cl)cc5nc34)cc2)n1`: the growth inhibition was 16.4%. As to `CN(N)c1cc(=O)n(C)c(=O)n1C`, the growth inhibition is -1.35%. The result for `C=C(Cl)CSC(C)(C)C` reads -9.4%; that for `CCCCc1ccc(Nc2nc(OC)c3ncn(C4CC(O)C(CO)O4)c3n2)cc1` (stereo not given), 88.1% (active). Take `c1ccc(CNCCCNCCCCNCCCNCc2ccccc2)cc1`: the growth inhibition was 7.75%. As for `OC1CCC(C2C3CCCCC3C3CCCCC3C2C2CCC(O)CC2)CC1` (stereo not given), the growth inhibition was 94.7% (active). As for `CC(=O)Nc1ccc(S(=O)(=O)O)nc1`, the growth inhibition is 0.45%.

With `CC1=C(C(=O)NCc2ccccc2)C(/C=C/c2ccccc2)C(C(=O)NCc2ccccc2)=C(C)N1`, the growth inhibition was 46%.

As for `CCc1ccc(-c2c(-c3ccccc3)c(-c3ccccc3)c(-c3ccccc3)c(-c3ccccc3)c2-c2ccccc2)cc1`, the growth inhibition is 31.1%. In the case of `O=C/C(=C1/C=Cc2cc([N+](=O)[O-])ccc2S1)c1ccccc1`, the growth inhibition was -6.5%.

Source of the values: PubChem BioAssay (NCI).
